Laboratory results as given in PubChem BioAssay (NCATS).
Records with an inconclusive call do not appear. Activity calls are given as the source filed them. Calls come from the whole dose curve; as a rule, active = well fitted curve in the direction sought with a large enough effect; inconclusive = small, poorly fitted or top-dose-only effect, or another doubt; inactive = no such curve, though single readings can be large; an effect the other way counts as inactive or inconclusive.

Tests used:
[1] = Cellular Toxicity (caspase-3) Mesangial (AID 660); conditions: mesangial cells, normalized: DMSO 0%, 100 µM tamoxifen 100%; at 91.7 µM (top of the series);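 note: combined caspase 3 and 7 activity read by Caspase-Glo luminescence; cells exposed to compound for 16 h before the caspase read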
How it was run: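 Seed cells derived from normal human renal glomeruli, incubate 5 h, add compounds across concentrations and incubate 16 h at 37 °C. Caspase 3/7 activation is then quantified by luciferase light, with AC50 derived by Hill modeling.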

[2] = Cellular Toxicity (caspase-3) SK-N-SH (AID 661); conditions: SK-N-SH caspase-3 activation, qHTS, DMSO as zero, staurosporine as full; series mostly up to 91.7 µM
How it was run: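 Cells were seeded and incubated 5 hr at 37 °C, dosed with compound over a concentration range for 16 hr, then given Caspase-Glo 3/7 reagent for 1 hr at room temperature before luminescence reading.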

[3] = Cellular Toxicity (caspase-3) H-4-II-E (AID 663); conditions: H-4-II-E rat hepatoma, scaled: DMSO 0%, 100 µM tamoxifen 100%; at 92.2 µM (top of the series);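 note: cells exposed to compound for 16 hr before readout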
How it was run: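 Caspase 3/7 activation measured by luminescent aminoluciferin substrate cleavage after 16 hr compound treatment of H-4-II-E cells in complete medium. Increase normalized between DMSO (basal) and 100 uM tamoxifen (100%); Hill-equation AC50 from concentration-response.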

[4] = Cellular Toxicity (caspase-3) Hek293 (AID 664); conditions: HEK293 caspase-3 activation, DMSO = 0%, 100 µM tamoxifen = 100%; at 92.2 µM (top of the series);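 note: cells exposed to compound for 16 h at 37 °C before readout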
How it was run: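 qHTS, HEK293 (human embryonic kidney), 16 h cpd exposure in complete medium. Caspase-3/7 activation = luminescence increase; normalized to DMSO/100 uM tamoxifen; Hill-fit AC50.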

[5] = Cellular Toxicity (caspase-3) N2a (AID 665); conditions: N2a cells, luminescence, normalized: DMSO 0%, 10 µM staurosporine 100%; series mostly up to 92.2 µM;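 note: compound exposure lasted 16 h at 37 °C before readout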
How it was run: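 Caspase-3/7 activation, measured as increased luminescence from aminoluciferin release, is quantified in mouse N2a cells exposed to compounds for 16 h. Values are normalized to DMSO and 10 uM staurosporine, with AC50 derived by Hill modelling.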

[6] = Cellular Toxicity (caspase-3) NIH 3T3 (AID 666); conditions: NIH 3T3 caspase-3 activation, apoptosis/toxicity, 0% DMSO, 100% is 100 µM tamoxifen; series mostly up to 92.2 µM;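 note: caspase signal read after 16 h compound exposure; 0% = DMSO basal and 100% = 100 µM tamoxifen stimulation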
How it was run: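 Cells were plated at 1000 per well and incubated 5 hr at 37°C, then compound was added for 16 hr. Caspase-Glo 3/7 reagent followed for 20 min at room temperature before luminescence was read.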

[7] = Cellular Toxicity (caspase-3) Renal Proximal Tubule (AID 667); conditions: renal proximal tubule cells, primary cells freshly taken from rat; Potency: caspase-3 activation; series mostly up to 91.7 µM;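 note: cells exposed to compound for 16 hours at 37 °C before detection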
How it was run: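 AC50 derived by standard Hill fit of concentration-response data, normalized between DMSO basal and 10 uM staurosporine as 100% stimulation. Cells: primary rat kidney proximal tubule, 16 h treatment at 37 °C.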

[8] = target: Cytochrome P450 3A4 (Homo sapiens) (UniProt P08684); experiment: qHTS Assay for Inhibitors and Substrates of Cytochrome P450 3A4 (AID 884); conditions: recombinant CYP3A4, Luciferin-PPXE luminescence; series mostly up to 57.1 µM; note: % is set by controls: 0 for no effect and ±100 for the full control effect; nearly all actives have a fitted effect of over 50% in size
How it was run: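 Luminescent readout of luciferin produced by CYP3A4 (20 nM) dealkylation of Luciferin-PPXE, 25 uM (its KM). NADPH-driven reaction ran 60 min at RT after 10 min compound preincubation; data scaled to 57 uM ketoconazole as 100% inhibition.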

[9] = Cell Viability - LYMP2-001 (AID 921); conditions: LYMP2-001 lymphoblastoid cell viability; series mostly up to 92.2 µM;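 note: cells exposed to compound for 24 h at 37 °C; 0% = DMSO only and full inhibition = tetraoctylammonium bromide control wells; nearly all actives have a fitted effect of over 70% in size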
How it was run: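 Steps: seed 2500 lymphoblastoid cells/well; 5 hr, 37 C; add compound; 24 hr, 37 C; CellTiter-Glo reagent, 30 min room temperature; read luminescence. Concentration-response modeled by Hill equation for AC50.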

Sequence of Cytochrome P450 3A4 (Homo sapiens) (P08684 whole entry, looked up): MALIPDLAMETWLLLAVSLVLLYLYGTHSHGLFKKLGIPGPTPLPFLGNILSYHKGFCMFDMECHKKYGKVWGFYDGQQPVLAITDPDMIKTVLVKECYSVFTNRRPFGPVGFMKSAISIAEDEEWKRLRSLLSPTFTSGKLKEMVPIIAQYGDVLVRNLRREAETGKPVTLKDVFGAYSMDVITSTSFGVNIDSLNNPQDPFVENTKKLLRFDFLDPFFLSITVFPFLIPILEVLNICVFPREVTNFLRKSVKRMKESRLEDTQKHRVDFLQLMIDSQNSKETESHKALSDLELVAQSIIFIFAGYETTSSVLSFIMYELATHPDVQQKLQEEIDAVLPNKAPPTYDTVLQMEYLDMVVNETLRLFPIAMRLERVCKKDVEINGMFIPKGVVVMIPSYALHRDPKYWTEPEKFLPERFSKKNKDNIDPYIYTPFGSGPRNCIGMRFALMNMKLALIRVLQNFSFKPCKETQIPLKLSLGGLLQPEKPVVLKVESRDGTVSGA

CC(=O)Nc1ccccc1C
inactive: caspase-3 activation [1] 2.04% | outcome [2] | caspase-3 activation [3] 1.63% | caspase-3 activation [4] 3.57% | outcome [5] | outcome [6] | Potency [7] | Potency [8] | Potency [9]

CC(=O)c1cccc([N+](=O)[O-])c1
inactive: caspase-3 activation [1] 1.01% | outcome [2] | caspase-3 activation [3] -1.03% | caspase-3 activation [4] 2.43% | outcome [5] | outcome [6] | Potency [7] | Potency [8] | Potency [9]

Nc1cccc(O)c1
inactive: caspase-3 activation [1] 0.168% | outcome [2] | caspase-3 activation [3] -0.484% | caspase-3 activation [4] 1.1% | outcome [5] | outcome [6] | Potency [7] | Potency [8] | Potency [9]

CC(=O)c1ccccn1
inactive: caspase-3 activation [1] 0.864% | outcome [2] | caspase-3 activation [3] 1.68% | caspase-3 activation [4] 0.0845% | outcome [5] | outcome [6] | Potency [7] | Potency [8] | Potency [9]

CC1CCC2CC1C2(C)C (stereo not given)
inactive: caspase-3 activation [1] 0.29% | outcome [2] | caspase-3 activation [3] 1.27% | caspase-3 activation [4] -2.62% | outcome [5] | outcome [6] | Potency [7] | Potency [8] | Potency [9]

CC(C)Nc1ccccc1
inactive: caspase-3 activation [1] 1.26% | outcome [2] | caspase-3 activation [3] 0.457% | caspase-3 activation [4] 2.55% | outcome [5] | outcome [6] | Potency [7] | Potency [8] | Potency [9]

Cc1cc(C)cc(N)c1
inactive: caspase-3 activation [1] -0.679% | outcome [2] | caspase-3 activation [3] -0.0763% | caspase-3 activation [4] -0.185% | outcome [5] | outcome [6] | Potency [7] | Potency [8] | Potency [9]

O=[N+]([O-])c1ccc(NCCO)c(OCCO)c1
inactive: caspase-3 activation [1] 0.383% | outcome [2] | caspase-3 activation [3] 0.77% | caspase-3 activation [4] 0.203% | outcome [5] | outcome [6] | Potency [7] | Potency [8] | Potency [9]

Nc1nc2ccccc2[nH]1
inactive: caspase-3 activation [1] -0.927% | outcome [2] | caspase-3 activation [3] -0.868% | caspase-3 activation [4] 0.0156% | outcome [5] | outcome [6] | Potency [7] | Potency [8] | Potency [9]

CCCCC(CC)C(=O)O (stereo not given)
inactive: caspase-3 activation [1] 0.178% | outcome [2] | caspase-3 activation [3] -0.144% | caspase-3 activation [4] 2.49% | outcome [5] | outcome [6] | Potency [7] | Potency [8] | Potency [9]

Cc1ccco1
inactive: caspase-3 activation [1] 0.332% | outcome [2] | caspase-3 activation [3] 1.57% | caspase-3 activation [4] -0.963% | outcome [5] | outcome [6] | Potency [7] | Potency [8] | Potency [9]

CCCCCCC=O
inactive: caspase-3 activation [1] -0.687% | outcome [2] | caspase-3 activation [3] 1.06% | caspase-3 activation [4] -2.62% | outcome [5] | outcome [6] | Potency [7] | Potency [8] | Potency [9]

CC/C=C1/OC(=O)c2ccccc21
inactive: caspase-3 activation [1] 0.157% | outcome [2] | caspase-3 activation [3] 0.49% | caspase-3 activation [4] 1.13% | outcome [5] | outcome [6] | Potency [7] | Potency [8] | Potency [9]

COC(=O)CCCC(=O)OC
inactive: caspase-3 activation [1] -0.518% | outcome [2] | caspase-3 activation [3] -0.182% | caspase-3 activation [4] -0.162% | outcome [5] | outcome [6] | Potency [7] | Potency [8] | Potency [9]

CCCCCCCCC
inactive: caspase-3 activation [1] -0.687% | outcome [2] | caspase-3 activation [3] 0.863% | caspase-3 activation [4] -2.1% | outcome [5] | outcome [6] | Potency [7] | Potency [8] | Potency [9]

O=C(O)CCSSCCC(=O)O
inactive: caspase-3 activation [1] -0.167% | outcome [2] | caspase-3 activation [3] -0.00623% | caspase-3 activation [4] -0.885% | outcome [5] | outcome [6] | Potency [7] | Potency [8] | Potency [9]

C=C(C)C(=O)OCC(C)O (stereo not given)
inactive: caspase-3 activation [1] 0.397% | outcome [2] | caspase-3 activation [3] 0.102% | caspase-3 activation [4] -1.45% | outcome [5] | outcome [6] | Potency [7] | Potency [8] | Potency [9]

NC(=O)NC(N)=O
inactive: caspase-3 activation [1] -0.43% | outcome [2] | caspase-3 activation [3] -0.188% | caspase-3 activation [4] 0.826% | outcome [5] | outcome [6] | Potency [7] | Potency [8] | Potency [9]

NC(=O)CCCCC(N)=O
inactive: caspase-3 activation [1] -0.354% | outcome [2] | caspase-3 activation [3] 0.202% | caspase-3 activation [4] -0.72% | outcome [5] | outcome [6] | Potency [7] | Potency [8] | Potency [9]

C=CC(=O)NC(C)C
inactive: caspase-3 activation [1] 1.12% | outcome [2] | caspase-3 activation [3] 0.575% | caspase-3 activation [4] 2.01% | outcome [5] | outcome [6] | Potency [7] | Potency [8] | Potency [9]

Cc1c(N)cccc1[N+](=O)[O-]
inactive: caspase-3 activation [1] 0.18% | outcome [2] | caspase-3 activation [3] -0.123% | caspase-3 activation [4] 1.08% | outcome [5] | outcome [6] | Potency [7] | Potency [8] | Potency [9]

Nc1cccc(S(=O)(=O)O)c1
inactive: caspase-3 activation [1] -0.0111% | outcome [2] | caspase-3 activation [3] -0.597% | caspase-3 activation [4] -1.89% | outcome [5] | outcome [6] | Potency [7] | Potency [8] | Potency [9]

CC(C)N=C=NC(C)C
inactive: caspase-3 activation [1] -0.478% | outcome [2] | caspase-3 activation [3] 2.29% | caspase-3 activation [4] -0.83% | outcome [5] | outcome [6] | Potency [7] | Potency [8] | Potency [9]

CCCCC(C=O)CC (stereo not given)
inactive: caspase-3 activation [1] 0.71% | outcome [2] | caspase-3 activation [3] 3.13% | caspase-3 activation [4] 1.03% | outcome [5] | outcome [6] | Potency [7] | Potency [8] | Potency [9]

Cc1ccccc1C=O
inactive: caspase-3 activation [1] -0.421% | outcome [2] | caspase-3 activation [3] 0.931% | caspase-3 activation [4] 1.08% | outcome [5] | outcome [6] | Potency [7] | Potency [8] | Potency [9]

Cc1ccc(N(C)C)cc1
inactive: caspase-3 activation [1] 0.102% | outcome [2] | caspase-3 activation [3] -1.01% | caspase-3 activation [4] -0.882% | outcome [5] | outcome [6] | Potency [7] | Potency [8] | Potency [9]

CC(O)COC(C)(C)C (stereo not given)
inactive: caspase-3 activation [1] -1.28% | outcome [2] | caspase-3 activation [3] -0.238% | caspase-3 activation [4] 2.41% | outcome [5] | outcome [6] | Potency [7] | Potency [8] | Potency [9]

ICCc1ccccc1
inactive: caspase-3 activation [1] 0.262% | outcome [2] | caspase-3 activation [3] 0.877% | caspase-3 activation [4] 3.13% | outcome [5] | outcome [6] | Potency [7] | Potency [8] | Potency [9]

O=C(O)CNC(=O)c1ccc(CO)o1
inactive: caspase-3 activation [1] -0.765% | outcome [2] | caspase-3 activation [3] -0.71% | caspase-3 activation [4] -0.0261% | outcome [5] | outcome [6] | Potency [7] | Potency [8] | Potency [9]

CCCC(C)CO (stereo not given)
inactive: caspase-3 activation [1] 0.885% | outcome [2] | caspase-3 activation [3] 1.09% | caspase-3 activation [4] 1.12% | outcome [5] | outcome [6] | Potency [7] | Potency [8] | Potency [9]
